This passage reports Potency, activity change, negative = thiol reactive and activity, negative = inhibition results from PubChem BioAssay (NCATS).

Inconclusive results are not listed. A call without a number means that no potency is given here. Activity calls are given as the source filed them. Calls come from the whole dose curve; as a rule, active = well fitted curve in the direction sought with a large enough effect; inconclusive = small, poorly fitted or top-dose-only effect, or another doubt; inactive = no such curve, though single readings can be large; an effect the other way counts as inactive or inconclusive.
Potency is the fitted concentration of half-maximal effect.

Test system in the first assay: not listed separately
The assay can be described thus: Primary fluorescence-based thiol-reactive (MSTI) qHTS assay for identification of artifact compounds. (AID 1845221).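 For activity change, negative = thiol reactive: thiol-reactive compounds lower the probe fluorescence signal.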 Note: nearly all actives have a fitted effect of over 65% in size. Conditions: MSTI thiol-reactivity probe, 1 h; series mostly up to 53.8 µM. A digest of the protocol:
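A multi-concentration qHTS design tested compounds against 4 uM MSTI, pH 7.4 phosphate-buffered saline. Plates were protected from light for 1 h at room temperature before imaging fluorescence.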
(Quantitative high-throughput screening tests each substance at several concentrations.)
`COc1cc(C)c(Sc2cnc(NC(=O)c3ccc(CNC(C)C(C)C)cc3)s2)cc1C(=O)N1CCN(C(C)=O)CC1` (configuration not stated): the Potency entry is “inactive”.
The same measure, in the same setting: the value for `Fc1cc(-c2cccc3ncc(-c4cnn(C5CCNCC5)c4)nc23)cc(F)c1CN1CCOCC1` was “inactive”; that for `C[C@]12CC[C@H](O)CC1=CCC1C2CC[C@]2(C)C(n3cnc4ccccc43)=CCC12` (some centres not stated) was “inactive”.
Still for that read-out and setting: the value for `Cc1cc(Nc2ncnc3ccc(-c4ccc(CNCCS(C)(=O)=O)o4)cc23)ccc1Oc1ccn2ncnc2c1` was “inactive”.
Regarding `CCCCOc1c(C(=O)c2c(F)cc(C)cc2F)cnc2n[nH]cc12`, the Potency result is “inactive”.
Turning to `Cn1c(=O)n(-c2ccc(C(C)(C)C#N)cc2)c2c3cc(-c4cnc5ccccc5c4)ccc3ncc21`, the Potency result is “inactive”.
Take `Cc1cnc(-c2cnc(NCCNc3ccc(C#N)cn3)nc2-c2ccc(Cl)cc2Cl)[nH]1`: the Potency entry was “inactive”.
`CC(C)c1nn(-c2c(Cl)cccc2Cl)c2nc(Cc3ccc(OCCO)cc3)[nH]c(=O)c12`: the Potency entry was “inactive”.
With `CC[C@@H]1C(=O)N(C)c2cnc(Nc3ccc(C(=O)NC4CCC(N5CCN(CC6CC6)CC5)CC4)cc3OC)nc2N1C(C)C` (some centres not stated), the Potency entry was “inactive”.
Regarding `CC(=O)c1c(C)c2cnc(Nc3ccc(N4CCNCC4)cn3)nc2n(C2CCCC2)c1=O`, the activity change, negative = thiol reactive was 7.61% [at 6.41 µM] (inactive).
Turning to `C[C@@H]1COC(Nc2ccc3ncnc(Nc4ccc(OCc5nccs5)c(Cl)c4)c3c2)=N1`, the Potency result was “inactive”.
Turning to `NCC(=O)Nc1ccc(-n2nc(C(F)(F)F)cc2-c2ccc3c(ccc4ccccc43)c2)cc1`, the Potency result is “inactive”.
Same read-out and setting: the value for `c1ccc2c(CCNc3ccc(Nc4ccncc4)cc3)c[nH]c2c1` was 2.67 µM (active); that for `Cc1ccc(C(=O)Nc2ccc(CN3CCN(C)CC3)c(C(F)(F)F)c2)cc1C#Cc1cnc2cccnn12` was “inactive”; that for `COC(=O)Nc1nc2ccc(C(=O)c3ccc(F)cc3)cc2[nH]1` was “inactive”.
On the same count and under the same terms, in the case of `CC(C)c1cc(C(=O)N2Cc3ccc(CN4CCN(C)CC4)cc3C2)c(O)cc1O` it was “inactive”; in that of `CN1CCN(Cc2ccc(NC(=O)Nc3ccc(Oc4cc(NC(=O)C5CC5)ncn4)cc3)cc2C(F)(F)F)CC1`, “inactive”.
Consider `COc1cccc(-c2ccc(NC(=O)C3=C(C(=O)O)CCC3)c(F)c2)c1`, for which the Potency result was “inactive”.
On the same count and under the same terms, the value for `CNC(=O)c1cc(Oc2ccc(NC(=O)Nc3cc(C(C)(C)C)nn3-c3ccc4ncccc4c3)c(F)c2)ccn1` was “inactive”.
The same measure, in the same setting: in the case of `Nc1nc(Nc2ccc(S(N)(=O)=O)cc2)nn1C(=O)c1c(F)cccc1F` it was “inactive”; in that of `CN(C)CC(C)(C)CNc1nn2c(-c3ccccc3)nnc2cc1C1CCC1`, “inactive”.

The subject of the next assay is Nanoluciferase (engineered Oplophorus gracilirostris luciferase). The assay can be described thus: Primary Nanoluciferase (NLuc) qHTS assay for identification of artifact compounds. (AID 1845222).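 For activity, negative = inhibition: NLuc secreted into diluted conditioned medium of S16 cells.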 Conditions: NLuc-conditioned medium, Nano-Glo luminescence, 5 min; series mostly up to 54.1 µM. In a few lines:
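S16 cell supernatant NLuc, 1:55; cpds qHTS; 15 min RT dark; Nano-Glo substrate 1:100, 5 min; luminescence; Hill fit of % inhibition.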
For the molecule `COc1cc(Nc2ncc(F)c(Nc3ccc4c(n3)N(COP(=O)(O)O)C(=O)C(C)(C)O4)n2)cc(OC)c1OC`, the Potency entry was “inactive”.
Same read-out and setting: the value for `CC1(O)CC(c2nc(-c3ccc4ccc(-c5ccccc5)nc4c3)c3c(N)nccn23)C1` (configuration not stated) was “inactive”.
For the molecule `Fc1cc(-c2cccc3ncc(-c4cnn(C5CCNCC5)c4)nc23)cc(F)c1CN1CCOCC1`, the Potency entry is “inactive”.
As to `C[C@]12CC[C@H](O)CC1=CCC1C2CC[C@]2(C)C(n3cnc4ccccc43)=CCC12` (some centres not stated), the Potency entry is “inactive”.
As to `CCCCOc1c(C(=O)c2c(F)cc(C)cc2F)cnc2n[nH]cc12`, the Potency result is “inactive”.
On the same count and under the same terms, in the case of `Cn1c(=O)n(-c2ccc(C(C)(C)C#N)cc2)c2c3cc(-c4cnc5ccccc5c4)ccc3ncc21` it was “inactive”.
Still for that read-out and setting: the value for `Cc1cnc(-c2cnc(NCCNc3ccc(C#N)cn3)nc2-c2ccc(Cl)cc2Cl)[nH]1` was 3.38 µM (active); that for `CC(C)c1nn(-c2c(Cl)cccc2Cl)c2nc(Cc3ccc(OCCO)cc3)[nH]c(=O)c12` was “inactive”.
As for `CC[C@@H]1C(=O)N(C)c2cnc(Nc3ccc(C(=O)NC4CCC(N5CCN(CC6CC6)CC5)CC4)cc3OC)nc2N1C(C)C` (some centres not stated), the Potency result is “inactive”.
`CC(=O)c1c(C)c2cnc(Nc3ccc(N4CCNCC4)cn3)nc2n(C2CCCC2)c1=O`: the activity, negative = inhibition is 0% [at 6.45 µM] (inactive).
In the case of `NCC(=O)Nc1ccc(-n2nc(C(F)(F)F)cc2-c2ccc3c(ccc4ccccc43)c2)cc1`, the Potency entry is “inactive”.
Regarding `CC[C@@]1(O)C(=O)OCc2c1cc1n(c2=O)Cc2cc3cc(O)ccc3nc2-1`, the Potency result is “inactive”.
Consider `CC(C)(C)c1cc(NC(=O)Nc2ccc(-c3cn4c(n3)sc3cc(OCCN5CCOCC5)ccc34)cc2)no1`, for which the Potency result was “inactive”.
On to `O=C(Nc1cc(C(F)(F)F)cc(C(F)(F)F)c1)c1cc(Cl)ccc1O`, for which the Potency entry was “inactive”.
For `c1ccc2c(CCNc3ccc(Nc4ccncc4)cc3)c[nH]c2c1`, the Potency result is “inactive”.
On to `Cc1ccc(C(=O)Nc2ccc(CN3CCN(C)CC3)c(C(F)(F)F)c2)cc1C#Cc1cnc2cccnn12`, for which the Potency result is “inactive”.
Take `COC(=O)Nc1nc2ccc(C(=O)c3ccc(F)cc3)cc2[nH]1`: the Potency entry is “inactive”.
As for `CC(C)c1cc(C(=O)N2Cc3ccc(CN4CCN(C)CC4)cc3C2)c(O)cc1O`, the Potency result was “inactive”.
Take `CN1CCN(Cc2ccc(NC(=O)Nc3ccc(Oc4cc(NC(=O)C5CC5)ncn4)cc3)cc2C(F)(F)F)CC1`: the Potency entry is “inactive”.
In the case of `Cc1cn2cc(C(=O)N(C)CCO)cc(N[C@@H]3CCOc4cccc(C)c43)c2n1`, the Potency result was “inactive”.
Same read-out and setting: the value for `COc1cccc(-c2ccc(NC(=O)C3=C(C(=O)O)CCC3)c(F)c2)c1` was 12 µM (active); that for `CNC(=O)c1cc(Oc2ccc(NC(=O)Nc3cc(C(C)(C)C)nn3-c3ccc4ncccc4c3)c(F)c2)ccn1` was “inactive”.
Turning to `Cc1c(Cn2c(C)nc3c(C(=O)O)cc(N4CCOCC4)cc32)cccc1C(F)(F)F`, the Potency result was “inactive”.
Turning to `CC(C)c1cnn2c(NCc3ccccc3)cc(N[C@@H](CO)[C@H](O)CO)nc12`, the Potency result is “inactive”.
Same read-out and setting: in the case of `Nc1nc(Nc2ccc(S(N)(=O)=O)cc2)nn1C(=O)c1c(F)cccc1F` it was “inactive”.
With `CN(C)CC(C)(C)CNc1nn2c(-c3ccccc3)nnc2cc1C1CCC1`, the Potency result is “inactive”.
